Data on 30 compounds can be found in PubChem BioAssay (NCATS).

The structures appear in SMILES notation. Results filed as inconclusive are left out. Entries that show only a call come without a potency. Values without a mark were called inactive. Active and inactive are the calls of the source. Calls follow the shape of the dose curve; as a rule, active = well fitted curve in the direction sought with a large enough effect; inconclusive = small, poorly fitted or top-dose-only effect, or another doubt; inactive = no such curve, though single readings can be large; an effect the other way counts as inactive or inconclusive.
Potency is read from the fitted curve at half-maximal effect.

Sequence of Calcium and integrin-binding protein 1 (Homo sapiens) (Q99828 whole entry, looked up): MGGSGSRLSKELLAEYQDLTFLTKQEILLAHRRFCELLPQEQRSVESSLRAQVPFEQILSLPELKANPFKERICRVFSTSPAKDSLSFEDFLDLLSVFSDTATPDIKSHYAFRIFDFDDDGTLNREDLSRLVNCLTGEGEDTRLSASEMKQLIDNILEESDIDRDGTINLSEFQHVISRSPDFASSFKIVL

The first test concerns the target Calcium and integrin-binding protein 1 (Homo sapiens) (UniProt Q99828). In words: Confirmatory qHTS for Identification of Calcium Integrin Binding Protein 1 (CIB1) Competitor (AID 1508617). Also: nearly all actives have a fitted effect of over 65% in size. The note with it: CIB1 binding competition assay, biochemical qHTS; series mostly up to 76.6 µM. Put shortly:
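Confirmatory qHTS measures displacement of a FITC-alphaIIb peptide (100 nM) from CIB1-GST (1 uM) by fluorescence polarization. Calcium-containing HEPES buffer, pH 7.4; two 15 min room-temperature incubations.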
Consider `CCC1C(=O)N(C)c2cnc(Nc3ccc(C(=O)NC4CCN(C)CC4)cc3OC)nc2N1C1CCCC1` (stereo unspecified), for which the Potency entry was “inactive”. On the same count and under the same terms, in the case of `COc1nc2ccc(Br)cc2cc1[C@@H](c1ccccc1)[C@@](O)(CCN(C)C)c1cccc2ccccc12` it was 89.1 µM (active); in that of `Cn1sc(=O)n(Cc2ccccc2)c1=O`, 7.94 µM (active). Consider `N#Cc1ccc(Nc2nc(-c3ccc(O)cc3O)cs2)cc1C(F)(F)F`, for which the Potency was 50.1 µM (active). For `O=C(c1ccccc1)c1c(O)cc(O)cc1O[C@@H]1O[C@H](CO)[C@@H](O)[C@H](O)[C@H]1O`, the Potency result is “inactive”. As for `O=C(O)CSc1cc(NS(=O)(=O)c2ccc(Br)cc2)c2ccccc2c1O`, the Potency is 12.6 µM (active).

A further test shares this target. Put plainly: Primary qHTS for Identification of Calcium Integrin Binding Protein 1 (CIB1) Competitor (AID 1508620).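 As to activity change, negative = inhibition: GST tagged CIB1 binding a fluorescein labelled alphaIIb integrin peptide tracer; top concentration of the series differs between compounds.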 The note with it: CIB1-GST / FITC-alphaIIb peptide fluorescence polarization; series mostly up to 114 µM. Put shortly:
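Fluorescence polarization competition: GST-tagged CIB1 (1 uM final) preincubated with compound 15 min at room temperature, then FITC-labelled alphaIIb peptide (100 nM final) added. After 15 min at room temperature, polarization read at Ex 480/Em 540.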
(qHTS replaces the single test concentration by a dilution series.)
Regarding `CCC(C)/C=C(C)/C=C/C1=CC2=CC(=O)C3(C)OC(C)(O)C(C(=O)OC)C3C2=CO1` (stereo unspecified), the Potency entry is “inactive”.

With `O=C(Nc1ccc(-c2ccc(Cl)c(Cl)c2)cc1)C1=C(O)c2ccccc2S(=O)(=O)N1`, the Potency entry was “inactive”. Consider `CN(C)C(CCOc1cccc2ccccc12)c1ccccc1` (stereo unspecified), for which the Potency result was “inactive”. The same measure, in the same setting: in the case of `CC(C)c1c(O)ccc2c1CC[C@H]1C(C)(C)CCC[C@]21C` it was “inactive”. Turning to `CNCCC(c1cccs1)c1ccc(O)c2ccccc12` (stereo unspecified), the Potency entry is “inactive”. On the same count and under the same terms, with `CC(C)=C1C[C@@]2(C)C(=CC1=O)CC[C@@H](OC(=O)/C(C)=C/CO)[C@@H]2C` the entry was “inactive”; with `CC(C)=C[C@@H]1[C@H](CO[C@@H]2O[C@H](CO)[C@@H](O)[C@H](O)[C@H]2O)C1(C)C`, “inactive”; with `CC(=O)O[C@@H]1C[C@@]2(C)C(CC[C@]3(C)C2CC=C2C4CC(C)(C)CC[C@]4(C(=O)O)CC[C@]23C)C(C)(C)[C@H]1O` (stereo partly specified), “inactive”. For the compound `CC(=O)O[C@@H]1CC2C(/C=C(\C)C(=O)[C@@]3(O)C[C@@H](C)[C@H](OC(=O)c4ccccc4)C3/C=C/1C)C2(C)C` (stereo partly specified), the Potency result was “inactive”. As for `COc1ccc([C@H]2Cc3cccc(O)c3C(=O)O2)cc1OC`, the Potency result was “inactive”. Same read-out and setting: in the case of `CCc1c(Cl)c(O)c(Cl)c(O)c1C(=O)O[C@H]1[C@H](O)[C@H](OC)[C@H](OC/C2=C\C=C\C[C@H](O)/C(C)=C\[C@H](CC)[C@@H](O[C@@H]3OC(C)(C)[C@@H](OC(=O)C(C)C)[C@H](O)[C@@H]3O)/C(C)=C/C(C)=C/C[C@@H]([C@@H](C)O)OC2=O)O[C@@H]1C` it was “inactive”. Turning to `CCn1c(N)c(C(=O)NC)c(=O)c2ccc(C#CC(C)(O)COC)nc21` (stereo unspecified), the Potency result was “inactive”. Same read-out and setting: with `Cn1sc(=O)n(Cc2ccccc2)c1=O` the figure was 8.91 µM (active); with `CC(=O)OC1CC(O)(C(C)C)C2C(OC(=O)c3ccc(O)cc3)C=C(C)C(=O)CC12C` (stereo unspecified), “inactive”; with `CC(=O)O[C@H]1C[C@H](OC(C)=O)[C@]2(C)[C@H](CC[C@@]34O[C@@H]3C3=C(C)C(=O)O[C@@H]3C[C@H]42)C1(C)C`, “inactive”. Same read-out and setting: in the case of `C/C=C(\C)C(=O)OC1C=C(C)CC(OC(=O)c2ccc(O)cc2)C2C1(C)CCC2(O)C(C)C` (stereo unspecified) it was “inactive”; in that of `CN[C@H]1CC[C@@H](c2ccc(Cl)c(Cl)c2)c2ccccc21`, “inactive”; in that of `CC(=O)OC(C)(C)/C=C/C(=O)C(C)(O)C1C(O)CC2(C)C3CC=C(C(C)(C)C(=O)O)C(CC(=O)O)C3(C)C(=O)CC12C` (stereo unspecified), “inactive”.

With `COc1c2c(c(C)c3c1C(=O)OC3)O[C@@]1(C)C[C@@H](OC(C)=O)[C@]34O[C@](OC)(CC[C@]3(C)[C@H]1C2)OC4(C)C`, the Potency result is “inactive”. Same read-out and setting: in the case of `CC(=O)OC1C(OC(=O)c2ccccc2)C2C(C)(C)CCC(OC(C)=O)C2(C)C23CCC(C)(C2)C(=O)CC13` (stereo unspecified) it was “inactive”; in that of `CC1(C)CC[C@]2(C(=O)O)CC[C@]3(C)C(=CCC4[C@@]5(C)C[C@@H](O)[C@H](O)[C@@](C)(CO)C5CC[C@]43C)[C@@H]2[C@@H]1O` (stereo partly specified), “inactive”. With `CC1OC(OC2C(O)COC(O[C@@H]3[C@@H](O)[C@@H](O)[C@H](OC4C(OC(=O)[C@]56CCC(C)(C)CC5C5=CCC7[C@@]8(C)C[C@H](O)[C@H](OC9OC(CO)C(O)C(O)C9O)[C@@](C)(CO)C8[C@H](O)C[C@@]7(C)[C@]5(C)CC6)OCC(O)C4O)O[C@H]3C)C2O)C(O)C(O)C1O` (stereo partly specified), the activity change, negative = inhibition is -1.65% [at 12.4 µM]. With `COc1ccc(CN2CCN(CCCSc3cc(C(C)(C)C)c(O)c(C(C)(C)C)c3)CC2)c(OC)c1OC`, the Potency entry is “inactive”. The same measure, in the same setting: in the case of `CC(=O)OC1CC2(C)C(CCC(C)C23Cc2c(O)cc(CO)c(C=O)c2O3)C(C)(C)C1O` (stereo unspecified) it was “inactive”; in that of `CC(CCC1(O)OC2CC3C4CC=C5CC(O[C@@H]6O[C@H](CO)[C@@H](O[C@@H]7O[C@@H](C)[C@H](O)[C@@H](O)[C@H]7O)[C@H](O)[C@H]6O[C@@H]6O[C@@H](C)[C@H](O)[C@@H](O)[C@H]6O)CCC5(C)C4CCC3(C)C2C1C)CO[C@@H]1O[C@H](CO)[C@@H](O)[C@H](O)[C@H]1O` (stereo partly specified), “inactive”.
